# AmpC inh detg: AmpC beta-lactamase inhibition with detergent present; AmpC hydrolysis of nitrocefin, absorbance 480 nm, 0.01% Triton; P00811; actives 0.041% (n = 370,000); Potency, µM (doses to about 114 µM), most hits filed as inhibitors; note: nearly all actives have a fitted effect of over 25% in size
# Target sequence (P00811 whole entry, looked up): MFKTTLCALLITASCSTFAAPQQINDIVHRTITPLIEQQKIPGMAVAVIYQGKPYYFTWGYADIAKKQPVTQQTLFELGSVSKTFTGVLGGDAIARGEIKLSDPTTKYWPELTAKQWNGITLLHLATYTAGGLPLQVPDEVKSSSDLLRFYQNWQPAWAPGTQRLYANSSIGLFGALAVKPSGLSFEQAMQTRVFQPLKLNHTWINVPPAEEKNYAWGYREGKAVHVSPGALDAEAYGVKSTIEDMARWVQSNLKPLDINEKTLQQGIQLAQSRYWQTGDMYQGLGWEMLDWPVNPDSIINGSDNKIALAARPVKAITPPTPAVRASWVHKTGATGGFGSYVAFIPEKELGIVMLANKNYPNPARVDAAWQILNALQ
#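 AmpC (5.3 nM in the dispensed reagent) in 20 mM phosphate pH 7.0 with 0.01% (detergent screen) or 0.0001% Triton X-100 was preincubated with compounds for 15 min at room temperature. Nitrocefin was then added from an 800 uM solution, and hydrolysis was followed at 480 nm.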
# HCV inh: blocks hepatitis C virus; actives 3.4% (n = 340,000); Huh7.5.1 HCVcc-Cre infection, luciferase reporter, 44 h; Potency, µM (doses to about 41.8 µM), actives largely listed as inhibitors
#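 After 44 h co-culture of compound, cells and HCVcc-Cre (~0.5 moi), substrate is added for 15 min at room temperature and luciferase measured over 15 sec. Cells were seeded at 1,000/well and pre-cultured 4 h.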
# HCMV antiviral: blocks human cytomegalovirus replication | HFF cells, HCMV-luciferase reporter, 72 h; stronger effect = lower value | activity change, negative = inhibition, % at 57.5 µM | actives 4.5% (n = 410,000); in the data active = activity change below about -60%; inconclusive = no clear call, values can overlap the other calls; inactive = above about -39%
#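 Compounds were evaluated in HFFs infected with an HCMV luciferase reporter virus (MOI 1 PFU/cell). Luciferase in lysates collected 72 h post infection served as the replication measure.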
# FMDV inh: antivirals against foot and mouth disease virus; FMDV antiviral cell-based qHTS; actives 1.2% (n = 410,000); Potency, µM (doses to about 57.9 µM), usual class: inhibitors; AID 1159524; calls by dose curve; tested in HEK293T cells; note: read-out not given here; nearly all actives have a fitted effect of over 45% in size
# AmpC no deterg: blocks E. coli AmpC beta-lactamase in detergent-free assay | AmpC nitrocefin hydrolysis, absorbance 480 nm, 0.0001% Triton | Potency, µM (series often up to 57.1 µM), usual class: inhibitors | actives 0.52% (n = 330,000) | AID 485341; note: nearly all actives have a fitted effect of over 20% in size
#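 AmpC (5.3 nM in the dispensed reagent) in 20 mM phosphate pH 7.0 with 0.01% (detergent screen) or 0.0001% Triton X-100 was preincubated with compounds for 15 min at room temperature. Nitrocefin was then added from an 800 uM solution, and hydrolysis was followed at 480 nm.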
# Numbers stand for hits; n = inactive; u = inconclusive; x = not tested or not shown; ! = not confirmed by another sample. Shown are actives, neighbours in structure and some others; about 7.3% of the full set was active somewhere. Unless noted, calls come from the whole dose curve; as a rule, active = well fitted curve in the direction sought with a large enough effect; inconclusive = small, poorly fitted or top-dose-only effect, or another doubt; inactive = no such curve, though single readings can be large; an effect the other way counts as inactive or inconclusive.
SMILES,AmpC inh detg,HCV inh,HCMV antiviral,FMDV inh,AmpC no deterg
O=C(NC(=S)NC1CCS(=O)(=O)C1)c1ccccc1 (stereo unspecified),n,n,n,n,n
O=S(=O)(O)c1cc(O)c(N=Nc2ccc(O)cc2O)c2ccccc12,x,n,u,28µM,x
Cc1cnc(-n2ncc(C(=O)NCc3ccncc3)c2C(C)C)nc1-c1ccc(F)cc1,x,x,x,n,x
Cc1ccc(NC(=O)c2c(NC(=O)c3ccccc3)sc3c2CCC3)cc1,n,x,n,n,x
COc1ccc(C2=Nc3ccccc3C2(O)CCN2C(=O)c3ccccc3C2=O)cc1 (stereo unspecified),x,0.89µM,n,n,x
COc1ccc(N(CC(=O)Nc2ccc3c(c2)OCCO3)S(=O)(=O)c2c(C)nn(C)c2C)cc1,n,n,n,n,n
CCc1nc(SCC(=O)N2CCN(c3ccccc3)CC2)c2c(=O)n(C)c(=O)n(C)c2n1,n,x,x,x,n
CCn1c(SCC(=O)Nc2ccccc2N2CCCCC2)nc2c1c(=O)n(C)c(=O)n2C,n,u,-68.7,u,n
CCOC(=O)c1[nH]cnc1N=Nc1c(O)ccc2ccccc12,u,7.94µM,-97.3,n,n
CC(/C=N/NC(=O)c1cc(C(C)(C)C)[nH]n1)=C\c1ccccc1,u,14µM,n,n,n
COC(=O)c1ccc(CSc2nnc(CS(=O)Cc3ccc(Br)cc3)n2-c2ccccc2)cc1 (stereo unspecified),n,14µM,n,n,n
COc1ccc2cc(CCNC(=O)c3ccc(S(=O)(=O)N4CCOCC4)cc3)c(=O)[nH]c2c1,n,n,n,n,n
N#CC1(C#N)COC23CCCCC2C1(C#N)C(=N)O3 (stereo unspecified),u,n,n,n,n
CC(C)(C)OC(=O)[C@H](Cc1ccccc1)NC(=O)c1nc[nH]c1C(=O)NCC(=O)OCc1ccccc1,n,n,-61,n,n
CN(CC(=O)OCC(=O)NC1CCCC1)S(=O)(=O)c1ccc(Cl)cc1,x,n,n,u,n
COCC(C)N=C1NN=C(c2cc(C)n(Cc3ccccc3Cl)c2C)CS1 (stereo unspecified),n,u,-79,n,n
O=S(=O)(N/N=C/c1ccccc1OCc1ccc(Cl)cc1)c1ccccc1,n,u,-83.4,n,n
OCC1(CCOc2ccccc2)CCN(Cc2ccccc2OC(F)F)CC1,n,n,n,n,n
COc1ccc(N2CC(NC(=O)C3CCCC3)CC2=O)cc1 (stereo unspecified),n,x,n,n,x
O=C(c1ccccc1Cl)N1N=C(c2ccc(Br)cc2)CC1c1nc2ccccc2[nH]1 (stereo unspecified),n,11µM,n,n,n
COc1c(O)cc2c(c1OC)-c1ccc(OC)c(=O)cc1C(NC(C)=O)CC2 (stereo unspecified),x,n,-80,n,x
CCOC(=O)C1=C(C)N=c2s/c(=C\c3cccc(OCC(=O)O)c3)c(=O)n2C1c1ccccc1OC (stereo unspecified),n,n,n,u,n
O=C(/C=C/c1ccc(N2CCCCC2)c([N+](=O)[O-])c1)c1ccc(O)cc1,n,u,n,n,n
C=Cc1ccc(Cn2c(C(=O)O)c(CNCc3ccccc3)c3ccc(C)cc32)cc1,n,x,-102,u,x
COc1cccc(C(C(=O)NC(C)(C)C)N(Cc2ccco2)C(=O)CCC(=O)Nc2cc(C)on2)c1OC (stereo unspecified),n,n,n,n,n
SMILES,AmpC inh detg,HCV inh,HCMV antiviral,FMDV inh,AmpC no deterg
O=C(NC1CCN(C(=O)c2cccc([N+](=O)[O-])c2)CC1)c1ccccc1,n,n,n,n,n
CCn1c(SCc2ccc(C#N)cc2)nnc1-c1ccc(S(=O)(=O)N2CCCCC2)cc1,n,7.9µM,-70,u,n
COc1ccccc1NC(=O)COC(=O)c1cc([N+](=O)[O-])ccc1N1CCCC1,n,13µM,n,u,n
O=C(COC(=O)c1cc([N+](=O)[O-])ccc1N1CCCC1)Nc1ccccc1OC(F)F,u,13µM,n,u,n
Cc1cccc(CNC(=O)c2cnn(-c3nccc(-c4cc5ccccc5o4)n3)c2C2CC2)n1,x,x,x,n,x
CCCn1nc(NC(=O)C2CCCO2)c2cc3cccc(C)c3nc21 (stereo unspecified),n,11µM,n,n,n
COc1cccc(-n2c(O)c(C=NCc3ccc4c(c3)OCO4)c(=O)[nH]c2=O)c1,n,n,-105,n,n
Cc1cccc(C)c1OCC(=O)OCC(=O)Nc1ccc(Cl)cn1,n,n,n,n,n
O=C(Cc1cccs1)N[C@H]1CC[C@@]23CCCN2C(=O)CCC[C@H]3[C@H]1Cc1ccccc1,x,x,n,x,x
O=C(Cn1c(=O)ccn(Cc2ccccc2)c1=O)Nc1cccc(S(=O)(=O)N2CCOCC2)c1,n,n,n,n,n
O=C(Cc1ccccc1Cl)Nc1cccnc1,n,n,n,n,n
Cc1cccc(C)c1NS(=O)(=O)c1cc2c3c(c1)CC(=O)N3CCC2,n,n,-65,n,n
COc1cc(C(C)=O)ccc1OCC(=O)Nc1ccc(Cl)c(S(=O)(=O)N2CCOCC2)c1,u,13µM,n,20µM,n
O=C(/C=C/c1ccc2c(c1)OCO2)c1ccc(O)cc1O,x,n,n,n,x
CCN(C(=O)c1cc2c(=O)oc3ccc(C)cc3c2s1)c1ccccc1C,n,x,n,u,x
CCC(C)Sc1cccc(-c2nc3ccc(C)cn3c2NCc2ccccc2)c1 (stereo unspecified),n,n,n,31.6µM!,n
C=CCOC(=O)C1=C(C)N=C2SCCC(=O)N2C1/C=C/c1ccccc1 (stereo unspecified),n,u,-103,n,n
CCCCn1cnc2c(sc3nc4c(cc32)CSC(C)(C)C4)c1=O,n,n,n,n,n
Cc1nc([N+](=O)[O-])c(Br)n1CC(=O)c1ccc(Br)cc1,u,u,n,12.6µM,n
COc1ccc(C2=Nn3c(nc4sc(C(=O)Nc5cccc(C)c5)c(C)c4c3=O)SC2)cc1,n,x,n,n,x
O=C(C1CC1)N1CCc2cc(Br)cc(S(=O)(=O)NC3CCCCC3)c21,n,7.1µM,n,n,n
CSCCC(NC(=O)c1ccccc1Cl)C(=O)N1CCCC(C)C1 (stereo unspecified),x,n,n,n,x
CCOC(=O)c1c(NC(=O)C[n+]2ccc(Cc3ccccc3)cc2)sc(C)c1C,n,1.3µM,n,n,n
O=S(=O)(c1ccc(Oc2ccc(S(=O)(=O)N3CCOCC3)cc2)cc1)N1CCOCC1,n,u,-66,u,n
O=C(Cc1ccc(Cl)cc1)Nc1ccc(-c2nnc(-c3ccco3)o2)cc1,n,u,n,u,n
CN(C)c1nc(N(C)C)nc(N2CC(=O)N(c3ccccc3)C2=N)n1,n,n,n,n,n
CCOC(=O)c1sc2ncnc(NCC(c3cccs3)N(C)C)c2c1C (stereo unspecified),n,10µM,n,n,n
O=C(c1ccc2c(c1)N(Cc1ccc(Cl)cc1)C(=O)c1ccccc1S2(=O)=O)N1CCN(c2ccccn2)CC1,n,x,n,n,x
